Here are results for 34 compounds from ChEMBL document CHEMBL1961873, “Compounds: GSK PKIS; Assays: Nanosyn kinase panel” (2012).

Activated CDC42 kinase 1 (Homo sapiens), sequence (Q07912 whole entry, looked up): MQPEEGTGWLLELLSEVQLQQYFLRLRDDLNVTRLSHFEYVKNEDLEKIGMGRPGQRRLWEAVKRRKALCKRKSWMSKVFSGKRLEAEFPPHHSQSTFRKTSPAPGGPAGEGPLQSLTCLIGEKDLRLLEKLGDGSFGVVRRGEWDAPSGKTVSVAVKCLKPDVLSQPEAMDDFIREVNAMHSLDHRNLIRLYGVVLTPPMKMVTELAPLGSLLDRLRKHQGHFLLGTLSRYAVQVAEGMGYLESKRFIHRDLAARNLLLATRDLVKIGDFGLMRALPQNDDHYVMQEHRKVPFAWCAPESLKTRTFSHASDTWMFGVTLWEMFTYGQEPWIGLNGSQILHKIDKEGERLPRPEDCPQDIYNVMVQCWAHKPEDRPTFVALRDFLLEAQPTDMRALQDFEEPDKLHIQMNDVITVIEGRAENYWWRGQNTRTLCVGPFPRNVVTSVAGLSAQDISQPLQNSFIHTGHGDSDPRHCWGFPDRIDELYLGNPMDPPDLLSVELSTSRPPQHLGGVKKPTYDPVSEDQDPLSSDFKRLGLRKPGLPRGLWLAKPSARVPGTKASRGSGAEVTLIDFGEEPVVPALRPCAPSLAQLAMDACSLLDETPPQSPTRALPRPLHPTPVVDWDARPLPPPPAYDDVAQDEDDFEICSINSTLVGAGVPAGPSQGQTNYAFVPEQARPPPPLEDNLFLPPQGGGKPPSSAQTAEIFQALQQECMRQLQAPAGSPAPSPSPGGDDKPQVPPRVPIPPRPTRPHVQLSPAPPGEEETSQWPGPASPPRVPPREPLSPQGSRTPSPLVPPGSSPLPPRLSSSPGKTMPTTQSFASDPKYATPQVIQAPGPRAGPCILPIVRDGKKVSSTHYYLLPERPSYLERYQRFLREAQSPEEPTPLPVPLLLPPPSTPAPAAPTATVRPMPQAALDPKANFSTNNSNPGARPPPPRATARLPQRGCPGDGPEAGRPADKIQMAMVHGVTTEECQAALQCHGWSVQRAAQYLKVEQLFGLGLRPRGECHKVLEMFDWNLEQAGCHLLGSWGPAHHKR

The target in one experiment is T1, Non-receptor tyrosine-protein kinase TNK1 (Homo sapiens) (UniProt Q13470).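 Further: values are averaged percent inhibition of TNK1, compounds from the GSK published kinase inhibitor set.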
T1 sequence (whole entry): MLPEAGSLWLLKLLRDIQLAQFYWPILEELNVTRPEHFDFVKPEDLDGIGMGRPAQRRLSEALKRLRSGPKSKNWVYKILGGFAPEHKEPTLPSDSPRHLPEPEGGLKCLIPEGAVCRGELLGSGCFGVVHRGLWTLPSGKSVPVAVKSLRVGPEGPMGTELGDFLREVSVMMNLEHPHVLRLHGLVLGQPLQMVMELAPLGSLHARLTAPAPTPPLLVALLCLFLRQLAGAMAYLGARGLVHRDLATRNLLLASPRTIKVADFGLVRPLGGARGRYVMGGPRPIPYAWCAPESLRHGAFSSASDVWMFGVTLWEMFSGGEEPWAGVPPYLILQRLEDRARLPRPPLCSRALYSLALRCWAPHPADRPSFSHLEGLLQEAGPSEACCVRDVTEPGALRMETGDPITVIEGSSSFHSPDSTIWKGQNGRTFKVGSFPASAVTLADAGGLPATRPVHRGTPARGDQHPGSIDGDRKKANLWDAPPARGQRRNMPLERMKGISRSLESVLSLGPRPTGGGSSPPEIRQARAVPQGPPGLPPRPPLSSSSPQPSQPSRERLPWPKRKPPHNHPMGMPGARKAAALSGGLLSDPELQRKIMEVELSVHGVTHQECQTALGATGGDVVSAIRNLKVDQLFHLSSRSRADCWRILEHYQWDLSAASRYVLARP
Particulars: at 1 µM.
As to `NC(=O)c1cc(-c2ccc(F)cc2)cc(-c2ccncc2)c1N`, the inhibition came to 7.48%.
Turning to `O=C1Nc2ccc(I)cc2C1=Cc1cc(Br)c(O)c(Br)c1`, the inhibition came to 84.5%.
As to `O=C(Nc1n[nH]c2nc(-c3ccco3)ccc12)C1CC1`, the inhibition was 1.24%.
As to `CN1CCN(CCCNc2nc3ccc(Oc4ccc(NC(=O)Nc5cc(C(F)(F)F)ccc5F)cc4)cc3[nH]2)CC1`, the inhibition worked out at 4.81%.
As to `COc1ccc2cc(-c3c(-c4ccncc4)nc(-c4ccc(S(C)(=O)=O)cc4C)n3C)ccc2c1`, the inhibition is 29.3%.
`CN(C)CCCNc1nccc(-c2c(-c3ccc(F)cc3)nn3cc(C(F)(F)F)ccc23)n1`: the inhibition was determined as 0.39%.
As for `COc1cc2ncn(-c3cc(OCc4cccs4)c(C(N)=O)s3)c2cc1OC`, the inhibition was 53.9%.
As to `Nc1nccc(-c2c(-c3ccc(F)cc3)ncn2C2CCC(O)CC2)n1` (stereo not given), the inhibition stood at 8.33%.
Regarding `O=C(Nc1n[nH]c2nc(-c3ccc(O)cc3)c(Br)cc12)C1CC1`, the inhibition worked out at 20.4%.
For `COc1cc(Nc2ncc3c(C)nc(-c4cccc(Oc5ccccc5)c4)n3n2)cc(OC)c1OC`, the inhibition came out at 23.8%.
On the same count and under the same terms, the same measure for `NS(=O)(=O)c1ccc(Nc2cc(-c3ccc(O)c(F)c3)n[nH]2)cc1`: 24.3%; for `CNC(=O)c1cncc(/C=C/c2c(C)cccc2C)c1`: 16.5%.
For `Clc1ccc(CNc2nccc(-c3cnn4ncccc34)n2)cc1`, the inhibition is 14.8%.
Take `CCS(=O)(=O)c1ccc(OC)c(Nc2ncc(-c3cccc(-c4ccccc4F)c3)o2)c1`: the inhibition is 61.8%.
As to `Cc1nnc(-c2ccc(C)c(-c3ccc(C(=O)NCc4ccc(Cl)cc4)cc3)c2)o1`, the inhibition amounted to 5.31%.
The same measure, in the same setting: under `NCc1ccc(-n2c(-c3nonc3N)nc3cnccc32)cc1` stands 3.5%; under `C/C(Nc1ccc(S(N)(=O)=O)cc1)=C1/C(=O)Nc2ccccc21`, 9.56%.
Still for that read-out and setting: under `NS(=O)(=O)c1ccc(N/N=C2\C(=O)Nc3ccc(-c4cnco4)cc32)cc1` stands 44.4%.

Another experiment addresses Activated CDC42 kinase 1 (Homo sapiens) (UniProt Q07912). Particulars: at 0.1 µM.
On to `c1ccc(Oc2ccc(Nc3ncc(-c4ccccc4)o3)cc2)cc1`, for which the inhibition was found to be 0.99%.
As for `COc1cc(Nc2ncc3c(C)nc(-c4cccc(C(F)(F)F)c4)n3n2)cc(OC)c1OC`, the inhibition amounted to 0.75%.
On the same count and under the same terms, the same measure for `COc1cc2ncn(-c3cc(OCc4ccccc4C(F)(F)F)c(C(C)=O)s3)c2cc1OC`: 1.52%; for `CCc1nccc2c1nc(-c1nonc1N)n2CC`: -0.52%.
Take `Cc1ccc(NC(=O)c2ccoc2)cc1-c1ccc(C(=O)NCC2CC2)cc1`: the inhibition came to 0.62%.
Regarding `NC(=O)c1ccc(Oc2nccc(-c3c(-c4ccc(F)cc4)ncn3C3CCNCC3)n2)cc1`, the inhibition was 0.55%.
As for `FC(F)(F)c1cccc(Nc2nccc(-c3cnn4nc(-c5ccccc5)ccc34)n2)c1`, the inhibition was determined as 0.76%.
Take `O=C(Nc1n[nH]c2cc(-c3ccccc3)ccc12)C1CC1`: the inhibition was found to be 0.74%.
On the same count and under the same terms, under `N#Cc1ccc(Oc2nccc(-c3c(-c4ccc(F)cc4)ncn3C3CCNCC3)n2)cc1` stands 0.82%.
Take `COc1cc(C)c(N(C)C(=O)CN(C)C)cc1Nc1nc(Nc2cccc(F)c2C(N)=O)c2cc[nH]c2n1`: the inhibition was 0.62%.
The same measure, in the same setting: the same measure for `O=C1Nc2ccccc2/C1=C/Nc1ccc(-n2cncn2)cc1`: 0.63%.
The same measure, in the same setting: under `CCN(CC)Cc1ccc(Nc2nccc(-c3cnn4ncccc34)n2)cc1` stands -0.16%; under `CN(C)CCOc1ccc(-c2cc(-c3ccc4c(c3)CCC4=NO)c(-c3ccncc3)o2)cc1`, -1.03%; under `COc1cc2ncn(-c3cc(OCCc4ccccc4)c(C(N)=O)s3)c2cc1OC`, 0.78%.
Same read-out and setting: under `CN(c1ccc(NC(=O)Nc2c(Cl)cccc2Cl)cc1)c1ccnc(Nc2cccc(CS(C)(=O)=O)c2)n1` stands 1.13%; under `NC(=O)c1cc(-c2ccncc2)cc(-c2ccccc2)c1N`, 1.25%; under `NC(=O)c1cc(-c2ccc(F)cc2)cc(-c2ccncc2)c1N`, 0.31%.
Regarding `O=C1Nc2ccc(I)cc2C1=Cc1cc(Br)c(O)c(Br)c1`, the inhibition worked out at 0.67%.
Still for that read-out and setting: under `O=C(Nc1n[nH]c2nc(-c3ccco3)ccc12)C1CC1` stands -0.07%; under `CN1CCN(CCCNc2nc3ccc(Oc4ccc(NC(=O)Nc5cc(C(F)(F)F)ccc5F)cc4)cc3[nH]2)CC1`, 2.56%; under `COc1ccc2cc(-c3c(-c4ccncc4)nc(-c4ccc(S(C)(=O)=O)cc4C)n3C)ccc2c1`, 0.74%.
Still for that read-out and setting: the same measure for `CN(C)CCCNc1nccc(-c2c(-c3ccc(F)cc3)nn3cc(C(F)(F)F)ccc23)n1`: 0.85%; for `COc1cc2ncn(-c3cc(OCc4cccs4)c(C(N)=O)s3)c2cc1OC`: 3.84%.
On the same count and under the same terms, the same measure for `Nc1nccc(-c2c(-c3ccc(F)cc3)ncn2C2CCC(O)CC2)n1` (stereo not given): -0.32%.
Consider `O=C(Nc1n[nH]c2nc(-c3ccc(O)cc3)c(Br)cc12)C1CC1`, for which the inhibition came to 1.69%.
With `COc1cc(Nc2ncc3c(C)nc(-c4cccc(Oc5ccccc5)c4)n3n2)cc(OC)c1OC`, the inhibition turned out to be 0.46%.
The same measure, in the same setting: the same measure for `NS(=O)(=O)c1ccc(Nc2cc(-c3ccc(O)c(F)c3)n[nH]2)cc1`: -1.31%.

What is called inhibition is the drop in the measured response relative to a control, in per cent.
